NTR1 agonist: agonists of human neurotensin receptor NTR1. P30989. NTR1-U2OS beta-arrestin-GFP spot imaging, agonist mode. activation, % at 20 µM. 330,000 compounds, 0.17% hits;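 active means activation at or above 40% of the spot to cytoplasm intensity ratio, with at least 20 cells analyzed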;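 further: 0% = DMSO without peptide and 100% = 100 nM NTR1 peptide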
Beta2AR agonist: agonists of human beta-2 adrenergic receptor inducing internalization; P07550; AID 504454; response, % (no concentration beside the values); 340,000 compounds, 0.43% hits; Am2.2-beta2AR cells, FAP receptor internalization, flow cytometry;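 active means response above a set limit, near 3 SD of response in nonfluorescent compounds, cut at about 42% in these data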
ABHD5-PLIN5 inh: inhibitors of human ABHD5-perilipin-5 interaction. Split G. princeps luciferase complementation, luminescence, 4 h. inhibition, % at 4 µM. 360,000 compounds, 0.78% hits. AID 602281;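 active means inhibition above the mean inhibition across every tested compound plus 3 SD, cut at about 22% in these data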;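 further: 0% = DMSO only wells and the 100% control is not disclosed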
Exocytosis inh: blocks lytic granule exocytosis | TALL-104 LAMP-1 surface exposure, flow cytometry; cells stimulated with thapsigargin and PMA | inhibition, % at 10 µM | 360,000 compounds, 0.66% hits | AID 651702;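 active means inhibition above about 55%, limit read from the data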
HTR2A ag: agonists of mouse serotonin 5-HT2A receptor (HTR2A); P35363; CHO-K1 mHTR2A beta-arrestin complementation, luminescence; percent of 30 µM serotonin response; activation, % at 7.6 µM; 360,000 compounds, 0.66% hits;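 active means activation above a run cutoff, the mean activation of all tested compounds plus 3 SD, cut at about 14% in these data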;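 further: 0% = plate median of compound wells and 100% = 30 µM serotonin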
Target sequence (P35363 whole entry, looked up): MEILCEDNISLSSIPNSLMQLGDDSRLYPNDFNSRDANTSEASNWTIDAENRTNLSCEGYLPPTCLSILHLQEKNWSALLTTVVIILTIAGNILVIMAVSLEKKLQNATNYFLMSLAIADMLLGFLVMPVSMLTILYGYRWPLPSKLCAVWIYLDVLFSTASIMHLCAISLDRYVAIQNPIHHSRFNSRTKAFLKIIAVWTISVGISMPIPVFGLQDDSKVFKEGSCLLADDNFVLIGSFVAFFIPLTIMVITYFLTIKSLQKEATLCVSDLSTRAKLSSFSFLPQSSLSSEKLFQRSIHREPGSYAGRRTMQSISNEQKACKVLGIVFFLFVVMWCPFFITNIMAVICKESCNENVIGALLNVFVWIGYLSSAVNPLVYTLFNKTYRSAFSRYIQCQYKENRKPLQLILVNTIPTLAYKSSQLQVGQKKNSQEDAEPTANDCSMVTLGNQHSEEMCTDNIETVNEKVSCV
OPRM1 ag: activates human mu opioid receptor in HTR2A counterscreen. U2OS OPRM1 beta-arrestin PathHunter, luminescence; DMSO 0%, DAMGO 9.3 µM 100%. 2,300 compounds, 5.3% hits. activation, % at 9.3 µM. shares compounds with HTR2A ag. AID 624380;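 active means mean activation above the mean of DMSO-only wells plus 3 SD, cut at about 0.5% in these data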
HTR2A ag conf: mouse HTR2A agonism confirmed; shares compounds with HTR2A ag; CHO-K1 PathHunter beta-arrestin recruitment, luminescence; DMSO 0%, 30 µM serotonin 100%; activation, % at 7.6 µM; 2,300 compounds, 19% hits;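 active means mean activation across triplicates above the hit threshold derived in the original primary screen, cut at about 15% in these data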
The depositor's hits bear a star; ? = inconclusive; . = no result shown. A selection: hits, their analogues and other compounds. The true share with any hit is near 2.3%.

SMILES | NTR1 agonist | Beta2AR agonist | ABHD5-PLIN5 inh | Exocytosis inh | HTR2A ag | OPRM1 ag | HTR2A ag conf
CCOC(=O)c1c(O)c2c(n(Cc3ccco3)c1=O)CCCC2 | 1 | 18 | 13 | 3 | 15* | 0 | 6
Cc1ccc(-n2c(N)c(C(N)=O)sc2=S)cc1 | 1 | 2 | -1 | 4 | 19* | -1 | -5
CC1C(c2ccc3c(c2)OCO3)c2cc3c(cc2OC1N1CCOCC1)OCO3 (configuration not stated) | . | 8 | 8 | 3 | 2 | . | .
CC(=O)Nc1ccc(Nc2nc(C)c([N+](=O)[O-])c(N(C)c3ccccc3)n2)cc1 | 5 | 5 | 1 | 0 | 25* | 0 | -5
O=C(O)C1CC=CCC1C(=O)NCCc1csc(-c2ccccc2)n1 (configuration not stated) | 3 | 5 | 3 | -7 | 16* | 0 | -3
O=C1C[C@H]2CCCCC(=O)N3CC[C@@H](C1)[C@@H]23 | 3 | 0 | -13 | 1 | 0 | . | .
CCOC(=O)[C@H](CCc1ccccc1)N[C@@H](C)C(=O)N1[C@H](C(=O)O)C[C@@H]2CCC[C@@H]21 | 0 | -7 | -3 | -2 | 44* | -1 | -1
O=C(NC1CC1)c1ccc2c(Cl)c3c(nc2c1)CCCC3 | 0 | -24 | 2 | -15 | 6 | . | .
Nc1cccc2c1C(=O)N(CCOc1ccccc1F)C2=O | 2 | 0 | -9 | -4 | 3 | . | .
CCOC(=O)N1CCC(c2cc(=O)n3[nH]cc(C(=O)OC)c3n2)CC1 | -4 | -7 | -2 | 3 | 20* | 0 | 3
O=C(c1ccccc1)c1cc([N+](=O)[O-])ccc1N1CCOCC1 | 2 | 16 | 0 | 1 | -3 | . | .
COc1ccc(C(=O)/C=C/C(=O)N(Cc2ccccc2OC)C(C(=O)NC2CCCCC2)c2ccncc2)c(O)c1 (configuration not stated) | 4 | 1 | 1 | ? | -2 | . | .
COc1ccccc1-n1c(CCC(=O)O)ccc1-c1ccccc1 | 0 | 3 | 4 | -3 | 11 | . | .
COC(=O)C[C@H]1CC[C@@H](NC(=O)C2CC2)[C@@H](CO)O1 | . | . | 7 | -6 | 18* | 0 | -1
Cc1cc(C)n(C(=O)c2cc([N+](=O)[O-])cc([N+](=O)[O-])c2)n1 | 0 | 0 | -1 | -7 | 45* | 0 | -3
O=C(NCc1ccncc1)c1ccc(S(=O)(=O)Nc2ccccc2)cc1 | 0 | -2 | 6 | 4 | 15* | 0 | -5
CCCCOc1ccc(S(=O)(=O)NC(=O)C2(C)CCN2C(=O)CCc2ccccc2)cc1 (configuration not stated) | . | . | 3 | -1 | 17* | 0 | -2
C=CCOC(=O)c1ccccc1C(=O)OCC1CO1 (configuration not stated) | . | -6 | 2 | 5 | 23* | 0 | 4
CC(C)C[C@H](NC(=O)c1[nH]cnc1C(=O)Nc1ccccc1)C(=O)OC(C)(C)C | 34 | 12 | -9 | -2 | 16* | 0 | -6
CCC(=O)N1CCCC(C)(C(=O)Nc2ccc(C)c(C)c2)C1 (configuration not stated) | . | . | -5 | -4 | 17* | 0 | -1
BrC(/C=N/N1CCN(Cc2ccccc2)CC1)=C/c1ccccc1 | 0 | 3 | 8 | -1 | 24* | -1 | 0
O=C(NCc1ccccc1)C1CCC(CNc2c(N3CCCCC3)c(=O)c2=O)CC1 (configuration not stated) | -2 | 8 | 2 | -5 | 1 | . | .
CC(=O)OC[C@@H]1CN(Cc2cccc(C(F)(F)F)c2)C[C@H](n2cnc3c(NCc4ccco4)ncnc32)O1 | . | . | 5 | 3 | 5 | . | .
COc1ccc(-c2c(C#N)c(SCc3c(C)noc3C)nc3c2C(=O)CC(C)(C)C3)cc1 | 0 | -18 | 11 | 1 | 18* | -1 | -3
CCN1C(=O)[C@H]2[C@@H](c3ccc(OC)cc3)N3C(=O)CN(CC4CC4)C(=O)[C@@]3(C)[C@H]2C1=O | 0 | -3 | 0 | -1 | 21* | 0 | -2
SMILES | NTR1 agonist | Beta2AR agonist | ABHD5-PLIN5 inh | Exocytosis inh | HTR2A ag | OPRM1 ag | HTR2A ag conf
CC(C)NC(=O)CN(Cc1ccc(F)cc1)C(=O)CCC(=O)Nc1nccs1 | 2 | -1 | -9 | 2 | 4 | . | .
CCC(C)N(C(=O)COC(=O)CSc1ccc(C)c(C)c1)C1CCS(=O)(=O)C1 (configuration not stated) | 1 | 0 | 4 | 8 | 15* | 0 | 0
CC(=O)N/C(=C\c1ccccc1)C(=O)OCC(=O)NC1CCCC1 | -1 | -3 | 4 | -5 | 7 | . | .
O=C(/C=C/c1ccco1)c1ccc(O)cc1 | -2 | . | . | . | . | . | .
CC(=O)OC1C=CCC2C(=O)c3cccc(O)c3C(O)C12 (configuration not stated) | . | -2 | 7 | -3 | 17* | 0 | 0
COc1cccc(-c2onc3ccc(C(C)=O)cc23)c1 | 1 | -27 | 11 | 4 | -9 | . | .
CCC(C)(C)NC(=O)CN(C(=O)c1csnn1)c1ccccc1-c1ccccc1 | 3 | -2 | -3 | 6 | 16* | -1 | -4
Nc1ccc(-c2cc3ccccc3oc2=O)cc1 | -1 | -3 | 2 | -13 | 4 | . | .
CC(C)c1cc(C(=O)N2CCCC(Nc3ccc(F)cc3)C2)nc(N)n1 (configuration not stated) | 2 | -2 | 2 | 2 | 16* | 0 | 0
COC(=O)[C@@]12C[C@@H](CC(=O)NCc3cccc4ccccc34)C(=O)N(Cc3ccccc3)C1=CCC(C)(C)C2 | . | . | 3 | 2 | -5 | . | .
C[C@]12c3[nH]c4ccc(Cl)cc4c3CCN1C(=O)[C@@H](CC(=O)NCCC1=CCCCC1)C[C@@H]2C(=O)N1CCOCC1 | 0 | 9 | 2 | -4 | 23* | -1 | -6
COc1ccc(/C=N/Nc2cc(C)nc3c(C)cccc23)cc1 | 27 | 37 | 4 | 45 | -8 | . | .
CC(C)Sc1cc(N2CCOCC2)nc(-c2ccc(Cl)cc2)n1 | 7 | -4 | 0 | 3 | 14* | 0 | 9
Cc1ccc(P(=O)(CO)c2ccc(C)cc2)cc1 | -2 | 6 | 6 | 0 | 15* | -1 | -5
N#CCC(=N)N1CCN(c2cccc(Cl)c2)CC1 | 2 | -6 | 5 | 8 | 15* | -1 | 5
S=C(Nc1ccccc1)N1CCc2ccccc21 | 0 | -2 | -4 | -5 | -1 | . | .
COc1cccc(OCc2cc(C(=O)NCC3CCCCC3)no2)c1 | 0 | -3 | -10 | -4 | -6 | . | .
